Test systems include SR leukemia; RPMI-8226 leukemia; OVCAR-8 ovarian; OVCAR-5 ovarian; OVCAR-4 ovarian; SK-OV-3 ovarian; IGROV1 ovarian; OVCAR-3 ovarian; HS 578T breast; NCI/ADR-RES ovarian; T-47D breast; BT-549 breast; MDA-MB-435 melanoma; SW-620 colon; MCF7 breast; HCT-116 colon; HCC-2998 colon; KM12 colon.
What all share (assay): NCI-60 one-dose screen, 48 h (100 = growth as untreated, 0 = no growth, -100 = all killed)
Common to all, as to conditions: 10 µM unless noted

About 83,000 compounds went through this panel and 20% of them were active in at least one assay; those are over-represented in the sample as a whole.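 Values shown are percent growth following 48 h exposure of cells in 96-well plates to a single concentration of compound; below 10 was considered active.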 Unmarked numbers belong to inactive results. The source made the active and inactive calls.

As for `CN1CCN(c2ccc3nc(-c4[nH]ncc4Nc4ncnc5c4OCCCN5)[nH]c3c2)CC1`, the growth in the test with SR leukemia is 3.46% (active); in the test on RPMI-8226 leukemia it was -36.3% (active); with OVCAR-8 ovarian, 0.0729% (active); in the test with OVCAR-5 ovarian it was -61.4% (active); in the test with OVCAR-4 ovarian it was -35.2% (active); with SK-OV-3 ovarian, -21.5% (active). The growth is -21.4% (active) in the test on IGROV1 ovarian; -32.2% (active) in the test with OVCAR-3 ovarian; -5.79% (active) in the test with HS 578T breast; -6.16% (active) in the test on NCI/ADR-RES ovarian; -27.4% (active) with T-47D breast; -74.2% (active) in the test on BT-549 breast. The growth is -80.1% (active) with MDA-MB-435 melanoma; -58.1% (active) in the test on SW-620 colon; -57.2% (active) in the test on MCF7 breast; -11.8% (active) with HCT-116 colon; -84.2% (active) in the test with HCC-2998 colon; -72.7% (active) in the test with KM12 colon.

`C[C@H]1OC(=O)/C=C/[C@@H](O)[C@@H](O)CCCCCCCC[C@@H]1O`: the growth in the test with SR leukemia was 118%; in the test on RPMI-8226 leukemia it was 101%; in the test on OVCAR-8 ovarian, 89.6%; in the test on OVCAR-5 ovarian it was 95.6%; in the test on OVCAR-4 ovarian, 101%; with SK-OV-3 ovarian, 94.9%. In addition, the growth with IGROV1 ovarian is 103%; in the test on OVCAR-3 ovarian, 109%; in the test on HS 578T breast it was 101%; with NCI/ADR-RES ovarian, 98.1%; in the test on T-47D breast, 59.9%; in the test with BT-549 breast, 105%. For the same molecule, the growth in the test with MDA-MB-435 melanoma was 106%; with SW-620 colon, 102%; in the test with MCF7 breast, 101%; in the test on HCT-116 colon, 88.4%; with KM12 colon it was 101%.

On to `CCN1CCN(C(=O)[C@]23CC[C@@H](C)[C@H](C)[C@H]2C2=CC[C@@H]4[C@@]5(C)C/C(=C/c6cccc(OC)c6OC)C(=O)C(C)(C)[C@@H]5CC[C@@]4(C)[C@]2(C)CC3)CC1`, for which the growth in the test on SR leukemia is 5.2% (active); in the test with RPMI-8226 leukemia, 15.4%; with OVCAR-8 ovarian, 50.3%; with OVCAR-5 ovarian, 67.8%; in the test with OVCAR-4 ovarian, 24.5%; with SK-OV-3 ovarian, 68.6%. Besides, the growth is 60.7% in the test on IGROV1 ovarian; 31.2% in the test on OVCAR-3 ovarian; 67.6% in the test with HS 578T breast; 35.3% in the test with NCI/ADR-RES ovarian; 18.2% in the test on T-47D breast; 55% with BT-549 breast. The growth in the test with MDA-MB-435 melanoma is 43.4%; with SW-620 colon, 33.3%; with MCF7 breast it was 12.2%; in the test with HCT-116 colon it was 17.9%; with HCC-2998 colon, 44.6%; in the test on KM12 colon it was 32.7%.

`Cn1cc(-c2csc(-c3cn(CCCN4CCCCC4)c4ccccc34)n2)c2cccnc21`: the growth is -50.7% (active) with SR leukemia; -35.9% (active) with RPMI-8226 leukemia; -68.4% (active) with OVCAR-8 ovarian; 92.9% with OVCAR-5 ovarian; -48.2% (active) with OVCAR-4 ovarian; 94.7% with SK-OV-3 ovarian. Moreover, the growth was 79.6% in the test with IGROV1 ovarian; -80.9% (active) in the test on OVCAR-3 ovarian; 67.5% in the test on HS 578T breast; -25% (active) in the test with NCI/ADR-RES ovarian; 92.5% in the test with T-47D breast; 72.7% with BT-549 breast. Besides, the growth in the test with MDA-MB-435 melanoma is -87.7% (active); in the test with SW-620 colon, -65.3% (active); with MCF7 breast, -77.2% (active); in the test on HCT-116 colon, -95% (active); in the test with KM12 colon, -62.8% (active).

As for `CC1(C)[C@@H](O)CC[C@]2(C)[C@H]3CC[C@@H]4[C@H]5[C@H](C(=O)/C=C/c6ccc(C(F)(F)F)cc6)CC[C@]5(CO)CC[C@@]4(C)[C@]3(C)CC[C@@H]12`, the growth is 17.8% in the test on SR leukemia; 28.2% in the test with RPMI-8226 leukemia; 55.7% with OVCAR-8 ovarian; 109% with OVCAR-5 ovarian; 38.4% in the test with OVCAR-4 ovarian; 98.6% in the test with SK-OV-3 ovarian. Further, the growth with IGROV1 ovarian is 61.5%; with OVCAR-3 ovarian, 51.8%; in the test with HS 578T breast, 59.6%; with NCI/ADR-RES ovarian, 70.5%; in the test on T-47D breast, 34.1%; in the test with BT-549 breast, 60%. The growth is 42.5% in the test with MDA-MB-435 melanoma; 44.5% in the test with SW-620 colon; 32.3% with MCF7 breast; 15.3% in the test with HCT-116 colon; 68.7% in the test on KM12 colon.

`Cc1nn(-c2ccc(Cl)cc2)c(=O)n1CCn1cnc2ccccc21`: the growth in the test with SR leukemia was 104%; in the test on RPMI-8226 leukemia it was 104%; with OVCAR-8 ovarian, 112%; in the test with OVCAR-5 ovarian it was 99.9%; in the test with OVCAR-4 ovarian it was 118%; in the test with SK-OV-3 ovarian, 113%. The growth was 102% in the test with IGROV1 ovarian; 111% with OVCAR-3 ovarian; 100% in the test on HS 578T breast; 103% in the test with NCI/ADR-RES ovarian; 90.8% in the test on T-47D breast; 97.5% in the test on BT-549 breast. For the same molecule, the growth in the test on MDA-MB-435 melanoma is 100%; in the test on MCF7 breast, 95.5%; in the test on HCT-116 colon, 97.5%; with KM12 colon it was 121%.

On to `COc1ccc2c(c1)C(Br)=C(CCO)C2c1ccccc1` (centres undefined), for which the growth with SR leukemia was 112%; in the test on RPMI-8226 leukemia, 40.7%; with OVCAR-8 ovarian, 86.1%; in the test with OVCAR-5 ovarian, 78%; in the test with OVCAR-4 ovarian, 87.3%; in the test with SK-OV-3 ovarian, 78.1%. Further, the growth in the test on IGROV1 ovarian is 83.5%; in the test with OVCAR-3 ovarian, 26%; in the test with HS 578T breast, 35.7%; with NCI/ADR-RES ovarian, 65.1%; in the test with T-47D breast, 54.3%; with BT-549 breast, 87.7%. In addition, the growth was 91.8% in the test on MDA-MB-435 melanoma; 73.2% with SW-620 colon; 58.8% in the test with MCF7 breast; 57.3% in the test with HCT-116 colon; 42.8% with KM12 colon.

With `COC(c1ccccc1)(c1ccccc1)c1ccccc1`, the growth with SR leukemia was 114%; with RPMI-8226 leukemia, 171%; with OVCAR-8 ovarian, 98.8%; with OVCAR-5 ovarian it was 113%; with OVCAR-4 ovarian, 99.3%; with SK-OV-3 ovarian, 107%. Besides, the growth was 123% in the test with IGROV1 ovarian; 108% in the test with OVCAR-3 ovarian; 103% with HS 578T breast; 108% in the test with NCI/ADR-RES ovarian; 87.1% with T-47D breast; 95.7% in the test on BT-549 breast. Further, the growth in the test on MDA-MB-435 melanoma is 108%; in the test with SW-620 colon it was 99.1%; in the test on MCF7 breast, 115%; in the test on HCT-116 colon it was 104%; with KM12 colon, 82.2%.

In the case of `O=C(CI)Nc1ccc(O)c2ccccc12`, the growth was -1.5% (active) with SR leukemia; -18.8% (active) in the test with RPMI-8226 leukemia; -22.9% (active) in the test on OVCAR-8 ovarian; 18.5% in the test with OVCAR-5 ovarian; 26.6% in the test on OVCAR-4 ovarian; 77.5% with SK-OV-3 ovarian. The growth in the test on IGROV1 ovarian is -15.5% (active); with OVCAR-3 ovarian, -29.5% (active); with HS 578T breast, 33.2%; in the test on NCI/ADR-RES ovarian it was -15.1% (active); in the test on T-47D breast it was -52% (active); in the test on BT-549 breast, 44.1%. The growth was -68.9% (active) with SW-620 colon; 0.823% (active) in the test on MCF7 breast; -59.5% (active) in the test on HCT-116 colon; 82.4% in the test on HCC-2998 colon; 64.8% in the test with KM12 colon.

The values are drawn from PubChem BioAssay (NCI).
